Screening results from PubChem BioAssay.
A selection: hits, their analogues and other compounds. The true share with any hit is near 12%.
Sfp inh = qHTS Assay for Inhibitors of Bacillus subtilis Sfp phosphopantetheinyl transferase (PPTase); AID 1490, 2009; 4'-phosphopantetheinyl transferase ffp (Bacillus subtilis), Q9F4F7; 310,000 tested, 3.5% active; Biochemical Sfp PPTase activity, qHTS; Potency, µM, without a hit: largest response in the series, negative = inhibition, hits mostly inhibitors;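 also: the enzyme is Sfp with the accession as filed and its product quenches rhodamine fluorescence; 0% = enzyme reaction without inhibitor and -100% = no enzyme wells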
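Buffer: 50 mM Hepes-Na pH 7.6, 10 mM MgCl2, 0.01% Nonidet P-40, 0.01% BSA. Enzyme 15 nM, pre-exposed to compound 15 min; substrates then added and fluorescence change tracked over 30 min.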
JMJD2A Tudor inh = qHTS Assay for Inhibitors of JMJD2A-Tudor Domain. AID 504339, 2011. 390,000 tested, 4.4% active. Potency, µM (doses to about 114 µM), for the others: at the top dose activity change, negative = inhibition, actives largely listed as inhibitors. AlphaScreen JMJD2A-Tudor / H3K4me3 peptide binding; also: % is scaled to controls: 0 for no effect and ±100 for the full control effect; nearly all actives have a fitted effect of over 50% in size
BAZ2B inh = qHTS Assay for Inhibitors of BAZ2B; Potency, µM (top dose mostly 114 µM), for the others: at the highest dose activity change, negative = inhibition, actives largely listed as inhibitors; 360,000 tested, 4.4% active; AID 504333, 2011; Bromodomain adjacent to zinc finger domain protein 2B (Homo sapiens), Q9UIF8; AlphaScreen BAZ2B-H3K14Ac peptide displacement; also: % is scaled to controls: 0 for no effect and ±100 for the full control effect; nearly all actives have a fitted effect of over 60% in size
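Complex of BAZ2B and biotin-H3K14Ac (50 nM apiece) forms over 30 min at RT, then faces library compounds up to 110 uM for another 30 min; AlphaScreen beads added, 20 min dark incubation, luminescence read.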
G9a block = qHTS Assay for Inhibitors of Histone Lysine Methyltransferase G9a | G9a H3K9 monomethylation, AlphaScreen, 2 h | Potency, µM (highest dose often 102 µM), for inactives: top-dose activity, negative = inhibition, most hits filed as inhibitors | 350,000 tested, 8.8% active; also: % is scaled to controls: 0 for no effect and ±100 for the full control effect; nearly all actives have a fitted effect of over 75% in size
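G9a (20 nM) was preincubated 15 min with compound, then reacted 2 h at room temperature with 500 nM biotin-H3K9 peptide and 20 µM SAM. Monomethyl-H3K9 detected by AlphaScreen using anti-H3K9me1 antibody.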
HP1b chromo inh = HTS for Inhibitors of HP1-beta Chromodomain Interactions with Methylated Histone Tails; AlphaScreen HP1-beta / biotin-H3K9me3 peptide binding; Chromobox protein homolog 1 (Homo sapiens), P83916; 390,000 tested, 0.56% active; Potency, µM (titrated, usually from 114 µM), without a hit: at the top dose activity change, negative = inhibition, hits mostly inhibitors; also: nearly all actives have a fitted effect of over 70% in size
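AlphaScreen: HP1-beta (50 nM) preformed 30 min with biotin-H3(1-18)K9me3 peptide (50 nM) in PBS pH 7.4, 0.01% Tween-20. Compound added for 30 min at RT, then streptavidin donor/nickel chelate acceptor beads (10 ug/mL) for 30 min.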
* hit, by the source's call; ? = inconclusive; . = no result shown; [ ] = another dose, or the depositor's remark. Calls follow the shape of the dose curve; as a rule, active = well fitted curve in the direction sought with a large enough effect; inconclusive = small, poorly fitted or top-dose-only effect, or another doubt; inactive = no such curve, though single readings can be large; an effect the other way counts as inactive or inconclusive. Potency is read from the fitted curve at half-maximal effect.

SMILES | Sfp inh | JMJD2A Tudor inh | BAZ2B inh | G9a block | HP1b chromo inh
Cc1ccc(F)c(CNC(=O)C2CCC(=O)N(CCN3CCOCC3)C2)c1F (stereo not given) | 9% | -11% | -3% | -4% | 33%
CCOc1ccc(S(=O)(=O)N/N=C(\C)C2CCCCC2)cc1 | -24% | -11% | 1% | 15%[59 µM] | 31%
COCCNCCCCSc1ccc(Cl)cc1 | ? | 8.9µM* | 56µM* | . | -35%
CCOc1ccc2[nH]cc(S(=O)(=O)c3ccc(C)cc3)c(=O)c2c1 | 28% | 1% | -14% | -4% | 48%
CC(CN1CCN(C)CC1)OC(=O)c1ccccc1Cl (stereo not given) | -8% | 79µM* | ? | 50µM* | 26%
COc1cc(C(=O)Nc2ccc3[nH]c(=O)sc3c2)cc(OC)c1OC | . | -3% | -1% | -27%[59 µM] | 27%
CC(C)CNc1oc(-c2ccccc2Cl)nc1C#N | -11% | -22% | ? | 40µM* | ?
COCCCNc1oc(-c2ccccc2Cl)nc1C#N | 19% | -22% | -39% | ? | -3%
CCOC(=O)N1CCC(NC(=O)c2cnn(-c3cccc(C)c3)c2-n2cccc2)CC1 | . | -7% | 0% | 8%[59 µM] | 15%
COc1ccc(N2CCN(C(=O)CCN3C(=O)C4C5C=CC(C5)C4C3=O)CC2)cc1 (stereo not given) | 1% | -14% | 10% | -7% | 31%
C=CCn1c(C(CCCC)CC(O)COCC(C)C)n[nH]c1=S (stereo not given) | ? | 40µM* | -24% | 32µM* | 48%
CC1=C(CCC(=O)O)c2cc3nc(cc4[nH]c(cc5[nH]c(cc1n2)c(C)c5C(C)O)c(C)c4C(C)O)C(C)=C3CCC(=O)O (stereo not given) | -16% | . | . | . | .
O=C(COC(=O)CCc1nc2ccccc2s1)Nc1ccc(S(=O)(=O)N2CCOCC2)cc1 | 9% | -16% | -3% | 56µM* | 17%
COc1ccc(Cl)cc1NS(=O)(=O)c1ccc(S(=O)(=O)N2CCCC2)cc1 | -3% | -8% | -7% | 8.9µM* | 28%
Clc1ccccc1C1Nc2cccc3cccc(c23)N1 | -29% | ? | 71µM* | . | ?
CCOC(=O)Cn1c(COc2ccccc2OC)[n+](C)c2ccccc21 | . | -1% | . | . | 48%
O=c1cc(CO)oc(CN2CCN(CCO)CC2)c1O | -26% | 2.8µM* | -30% | ? | -2%
COc1cccc(CN(C)C(=S)Nc2ccc(C)c(C)c2)c1 | 8% | -15% | -24% | 15%[59 µM] | 13%
Cc1ncc([N+](=O)[O-])n1CC(=O)Nc1cccc(C(F)(F)F)c1 | 15% | -3% | -8% | 3% | 31%
N#Cc1c(-c2ccc(F)cc2)c(-c2ccc(F)cc2)nn(CCO)c1=O | . | -18% | . | . | 21%
CCN1CCN(c2ccc(S(=O)(=O)N3CCCCC3)cc2NC(=O)COc2ccc(F)cc2Cl)CC1 | ? | ? | ? | ? | -9%
O=C(NC1=C(NC2CCS(=O)(=O)C2)C(=O)c2ccccc2C1=O)c1ccccc1 (stereo not given) | 35µM* | ? | ? | 3.5µM* | 1%
COc1ccccc1CC(=O)Nc1ccc(S(=O)(=O)N2CCCCC2)cc1 | -7% | -17% | -2% | ? | -17%
CCOC(=O)CSc1nc2c(sc(=S)n2-c2ccccc2)c(=O)n1-c1ccc(OC)cc1OC | 32µM* | ? | -34% | 1.6µM* | ?
CCOc1ccc(OCCC(=O)OCC(=O)Nc2ccc(N3CCOCC3)cc2)cc1 | 2% | -24% | -30% | ? | 20%
SMILES | Sfp inh | JMJD2A Tudor inh | BAZ2B inh | G9a block | HP1b chromo inh
COCCn1c(C)cc(C2=NNC(=Nc3ccccc3F)SC2)c1C | 35µM* | 89µM* | ? | 7.9µM* | -24%
COc1ccc2[nH]c(C(=O)N3CCC(CO)(Cc4cccc(C(F)(F)F)c4)CC3)c(C)c2c1 | 16% | -29% | -38% | 79µM* | 11%
COc1cccc(C(=O)NC(=S)Nc2ccccc2N2CCCC2)c1 | 25µM* | ? | 28µM* | 3%[12.7 µM] | 22µM*
COc1ccccc1C(=O)NC(=O)COC(=O)CNC(=O)c1ccc(Cl)cc1Cl | . | 3% | 6% | 50µM* | 41%
CN(C)CCC[C@@]1(c2ccc(F)cc2)OCc2cc(C#N)ccc21 | 13% | 35µM* | . | 17%[59 µM] | ?
N#Cc1ccc(C(=O)Nc2nnc(-c3ccccn3)o2)cc1 | 20% | ? | 8.9µM* | 50µM* | 16%
COCCCN=C1NN=C(c2cc(C)n(-c3ccccc3F)c2C)CS1 | ? | ? | 71µM* | 50µM* | -4%
COC(=O)c1c(C)[nH]c(C(=O)C(C)OC(=O)c2cc(C)oc2C)c1C (stereo not given) | . | -10% | 0% | 14%[12.7 µM] | 24%
c1ccc(NCc2cccnc2)cc1 | 17% | -20% | -7% | 45µM* | 18%
CS(=O)(=O)N1c2ccccc2[C@@]2(Br)C[C@H]3C(=O)N[C@@H](Cc4ccccc4)C(=O)N3[C@@H]12 | . | -3% | . | . | 24%
Cc1cc(C)c(/C=C(\C#N)S(=O)(=O)c2ccccc2)[nH]1 | 19% | -4% | -18% | 31% | 12%
COc1ccc(CCC(=O)N2CCN(c3ccc(OC)cc3)CC2)cc1 | 9% | -35% | ? | ? | -5%
CCCCC(=O)NC(=S)NNC(=O)CC#N | 10µM* | 18µM* | -12% | ? | -23%
CN(C)c1ccc(C=c2c3ccccc3n3c2c2c([n+]3C)CCCC2)cc1 | . | 28µM* | . | . | ?
COc1ccccc1C(OC(=O)c1cccs1)C(=O)NCc1ccco1 (stereo not given) | 50µM* | -23% | ? | 45µM* | 19%
COc1ccccc1N1CCN(/N=C/C=C\c2ccco2)CC1 | 79µM* | 56µM* | 50µM* | 35µM* | -55%
COc1ccc(-c2cn(-c3ccccc3)c(=S)[nH]2)cc1OC | ? | -33% | ? | 8.9µM* | -6%
COc1ccc(S(=O)(=O)N/N=C(/C)c2ccncc2)cc1 | 1% | -9% | 0% | 7.1µM* | 59%
CCOC(=O)C1=CC[C@@H](c2ccco2)N(S(=O)(=O)c2ccc(C)cc2)[C@H]1C(=O)OCC | . | -21% | -16% | 0%[0.501 µM] | 27%
CN(C)CCN1C(=O)C(O)=C(C(=O)c2ccco2)C1c1ccccc1F (stereo not given) | 9% | -16% | 8% | 15%[12.7 µM] | 48%
NC(N)=N/N=C/c1ccccc1 | 8% | -3% | -2% | 5% | 5%
COc1ccc(S(=O)(=O)N2CCC(C(=O)Nc3ccccc3N3CCCC3)CC2)cc1OC | 8% | -22% | -36% | 45µM* | 11%
COc1ccc(C(=O)NC(=S)N2CCC(C)CC2)cc1Br | 10% | ? | ? | 8% | 51%
CCOCc1nnc(NC(=O)COc2ccc3c(c2)OCO3)s1 | -8% | -30% | -24% | ? | -26%
